Hit rate of the full screen: of about 55,000 […], about 2,600 (4.7%) were called active. Rule as the data show it: active = GI50 up to about 1.1 µM and inactive = higher. A selection follows. Entries with a potency or affinity are not part of this list.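 Tested at 5 concentrations; 48 h exposure; 96-well plates; endpoints linearly interpolated, else capped at highest concentration. Here, GI50 denotes the concentration required for 50% inhibition of growth.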
The substances below were run on OVCAR-4 (assay: NCI tumour cell line growth inhibition, 48 h).
Work on “[Bis(aminomethyl)tetramethylenesilane]dichloropaltinum(II), CHEMBL2146205” yielded a GI50 of 59.8 µM.
With “[Bis(aminomethyl)tetramethylenesilane]tetrachloropaltinum(IV), CHEMBL2146189” the GI50 was 19 µM.
CISPLATIN, CHEMBL11359 showed a GI50 of 1.49 µM.
Substance “[Bis(aminomethyl)pentamethylenesilane]dichloropaltinum(II), CHEMBL2146202” has a GI50 of 5.46 µM.
For “cis-Bis[[(trimethylsilyl)methyl]amino]tetrachloroplatinum(IV), CHEMBL2146191”, the GI50 was 5.53 µM.
Work on “[Bis(aminomethyl)pentamethylenesilane]tetrachloropaltinum(IV), CHEMBL2146204” yielded a GI50 of 18.6 µM.
With “[Bis(aminomethyl)dimethylsilane]tetrachloroplatinum(IV), CHEMBL2146190” the GI50 was 18.8 µM.
With “[Bis(aminomethyl)dimethylsilane]dichloroplatinum (II), CHEMBL2146201” the GI50 was 45.8 µM.
Substance “[Bis(aminomethyl)ethylmethylsilane]tetrachloroplatinum(IV), CHEMBL2146192” has a GI50 of 10 µM.
With “mu-(1,7-nanodiamine-N,N')bis-(cis-aminedichloroplatimum (II)), CHEMBL2146215” the GI50 was 40.8 µM.
Substance “[Bis(aminomethyl)diethylsilane]tetrachloroplatinum(IV), CHEMBL2146203” has a GI50 of 14.7 µM.
